# Screens deposited in PubChem BioAssay by several laboratories.
# NTR1 agonist – agonists of human NTR1, primary screen, imaging, U2OS cells, beta-arrestin-GFP, high content; NTR1-U2OS beta-arrestin-GFP spot imaging, agonist mode; activation, % at 20 µM; actives 0.17% (n = 330,000); Neurotensin receptor type 1 (Homo sapiens), P30989;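 active = activation at or above 40% of the spot to cytoplasm intensity ratio, with at least 20 cells analyzed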
# APOBEC3G inh – APOBEC3G DNA deaminase inhibitors, primary screen, biochemical, fluorescence, single-stranded DNA substrate, uHTS; DNA dC->dU-editing enzyme APOBEC-3G (Homo sapiens), Q9HC16; recombinant A3G, ssDNA deamination FAM/TAMRA fluorescence; inhibition, % at 20 µM; actives 0.28% (n = 330,000);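 active = inhibition of at least 40% at 20 µM, with no more than 30% in the related APOBEC3A deaminase screen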
# Target sequence (Q9HC16 whole entry, looked up): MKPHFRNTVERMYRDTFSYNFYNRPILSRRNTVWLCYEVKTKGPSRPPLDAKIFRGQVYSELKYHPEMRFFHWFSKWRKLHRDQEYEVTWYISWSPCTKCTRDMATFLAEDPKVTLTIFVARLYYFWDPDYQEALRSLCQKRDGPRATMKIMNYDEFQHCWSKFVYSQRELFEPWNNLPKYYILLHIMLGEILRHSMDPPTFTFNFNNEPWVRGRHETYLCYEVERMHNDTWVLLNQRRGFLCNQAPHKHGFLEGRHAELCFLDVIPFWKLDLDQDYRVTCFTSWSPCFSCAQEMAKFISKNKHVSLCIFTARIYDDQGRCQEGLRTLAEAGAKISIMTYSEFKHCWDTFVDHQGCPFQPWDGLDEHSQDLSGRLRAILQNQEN
# A3A deaminase – APOBEC3A ssDNA deaminase inhibitors, primary screen, selectivity assay for APOBEC3G inhibitor project, biochemical, FAM/TAMRA oligo cleavage fluorescence; DNA dC->dU-editing enzyme APOBEC-3A (Homo sapiens), P31941; recombinant A3A, FAM/TAMRA ssDNA deamination fluorescence; inhibition, % at 20 µM; actives 0.41% (n = 330,000); AID 493011, 2011;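 active = at least 40% inhibition at 20 µM here, with at most 30% in a related deaminase screen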
# AHR activator – AHR activators, primary screen, cell-based, luminescence, luciferase reporter, human; Aryl hydrocarbon receptor (Homo sapiens), P35869; AHR-responsive luciferase reporter cells; activation, % at 5 µM; actives 2.5% (n = 320,000); in the data active = activation above about 47%
# Hits are given with their value; 0 = inactive. Sampled rows, rich in hits. Any-hit rate of the full collection: about 3.2%.
SMILES,NTR1 agonist,APOBEC3G inh,A3A deaminase,AHR activator
Nc1ccccc1-n1c(=O)n(Cc2ccccc2F)c(=O)c2[nH]cnc21,0,0,0,0
COc1cc2c(cc1NC(=O)CSc1nccn1C)oc1ccccc12,0,0,0,78
O=C(CNc1cccc2ccccc12)N/N=C/c1ccc([N+](=O)[O-])o1,0,0,0,65
NNc1nc(-c2ccccc2)cc(-c2ccc(Br)cc2)n1,0,0,0,69.2
O=C(NCCCN1CCc2ccccc2C1)Nc1ccc(Br)cc1,0,0,0,61
Cc1ccc(-c2nc(CN(Cc3cnn(C)c3)C(C)C)c(C)o2)o1,0,0,0,0
CC(C)N=C(Nc1ccc(Cl)cc1)c1cccnc1,0,0,0,79
c1ccc(C2Oc3ccccc3C3CC(c4cccs4)=NN32)cc1 (stereo not drawn),0,0,0,47.7
COc1ccc(C(=O)C2CCCN(S(=O)(=O)c3ccc(C(C)=O)cc3)C2)c(C)c1 (stereo not drawn),0,0,0,0
COc1ccc(C(=O)N=c2sc3c(C)ccc(OC)c3n2C)cc1,0,0,0,56
Cc1ccc(-c2n[nH]c3c2C(c2cccc(O)c2)N(c2ccc(C(=O)O)cc2)C3=O)cc1 (stereo not drawn),0,0,0,0
C[C@H](CO)N1C[C@H](C)[C@@H](CN(C)Cc2ccncc2)Oc2c(NS(=O)(=O)c3ccc(F)cc3)cccc2C1=O,0,0,0,0
CC1(C)Cc2c(sc3nc(-c4cccs4)n(N)c(=O)c23)CO1,0,0,0,73.5
Cc1ccc(S(=O)(=O)NCCC(=O)NC2CCC(C)CC2)cc1 (stereo not drawn),0,0,0,0
CCCc1ccc(OCc2ccc(C(=O)NCc3cccnc3)o2)c(OC)c1,0,0,0,50.5
CC1CC(CCC(=O)NC(=S)Nc2ccc(S(N)(=O)=O)cc2)C(=O)O1 (stereo not drawn),0,0,0,0
COc1ccc(CCN(C)C(=O)c2cc(S(=O)(=O)N3CCCCC3)ccc2Cl)cc1OC,0,0,0,0
COc1ccc(CCNC(=O)CN(C)S(=O)(=O)c2ccc(OC)cc2)cc1,0,0,0,0
N#CCSc1ncccc1-c1nc2ccccc2[nH]1,0,0,0,73.1
COc1ccc(C)cc1NC(=O)COC(=O)c1ccc2ccccc2n1,0,0,0,0
Oc1ccc(-c2cn3c(n2)SCC3)cc1,0,0,0,65
CCNC(=S)N1CCn2cccc2C1c1ccc(F)cc1 (stereo not drawn),0,0,0,0
O=C(CCc1ccc(S(=O)(=O)NCc2ccccc2)cc1)NCC1CCCO1 (stereo not drawn),0,0,0,0
COc1ccccc1/C=N\Nc1ccccc1[N+](=O)[O-],0,0,0,79.0
CC(=O)N1c2ccc(S(=O)(=O)N3CCC(C(=O)NCCc4ccc(Cl)cc4)CC3)cc2CC1C (stereo not drawn),0,0,0,0
SMILES,NTR1 agonist,APOBEC3G inh,A3A deaminase,AHR activator
O=S(=O)(Nc1c(O)ccc2ccccc12)c1ccccc1,0,0,0,54
OCc1ccccc1CNCc1ccccc1,0,0,0,0
NC(=O)c1cc([N+](=O)[O-])c(Cl)cc1NCc1ccccn1,0,0,0,66.6
COc1cccc(/C=C/C(=O)Nc2ccc(OC)nc2)c1,0,0,0,0
CCn1c2ccccc2c2cc(NC(=O)Cc3ccc(S(=O)(=O)N4CCOCC4)s3)ccc21,0,0,0,51
O=C(OCc1nnc(-c2ccc(Cl)cc2)o1)c1ccc(O)cc1,0,0,0,0
C/C(=N\Nc1nc2ccccc2[nH]1)c1ccc2c(c1)OCO2,0,0,0,128
C/C(=N\Nc1cc(-c2ccccc2)nc(-c2ccc(Br)cc2)n1)c1cccc(N)c1,0,0,0,71
C=CCNC(=O)c1nc2ccccc2s1,0,0,0,0
CC1=C(C(=O)Nc2cccc(C(=O)N3CCC(C(N)=O)CC3)c2)SCCO1,0,0,0,0
COc1ccc(CC(=O)Oc2ccc(F)c(F)c2)cc1S(=O)(=O)N1CCOCC1,0,0,0,0
O=C(/C=C/Nc1ccc(F)cc1Br)c1ccccc1,0,0,0,51
COc1ccc(OC)c2c1sc(=NC(=O)c1cccc(N3C(=O)CCC3=O)c1)n2C,0,0,0,70
Cc1ccc(-c2cc(=O)c3ccccc3[nH]2)cc1,0,0,0,50.0
CCCc1ccc(OCc2ccc(C(=O)Nc3cccc(C)n3)o2)c(OC)c1,0,0,0,59.8
